In assay [1] the target is GTPase HRas (Homo sapiens) (UniProt P01112). As to the kind of experiment: Ras wt fluorescent GTP loading blockade – biochemical, wildtype, multiplex bead flow cytometry, dose response (AID 1335). The settings on record: bead-based flow cytometry, Bodipy-GTP binding to GST-Ras; at 100 µM (top of the series). (A flow cytometer gives signals particle by particle.)
The nature of assay [2]: rapamycin-like changes in RPL19A-GFP expression – cell-based, S. cerevisiae, multiplex flow cytometry, primary screen (AID 1862; in the data active means percent of DMSO control GFP below about 86%;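 further: lower values mimic rapamycin by blocking the RPL19A rise seen in DMSO cells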). The settings on record: S. cerevisiae RPL19A-GFP strain, flow cytometry fluorescence, 3 h; at 10 µM; stronger effect = lower value.
Assay [3] can be described thus: TOR pathway GLN3 branch reporter MEP2-GFP changes – S. cerevisiae, multiplex flow cytometry, primary screen (AID 1867;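 active means GFP response, as percent of the DMSO control, above the screen-wide mean plus 3 SD, about 139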;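 further: median GFP channel fluorescence of barcode-gated MEP2-GFP cells measured by flow cytometry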). The settings on record: S. cerevisiae MEP2-GFP strain, 3 h, at 10 µM, stronger effect = higher value.
Assay [4] in a line: TOR pathway RTG branch CIT2 reporter changes – S. cerevisiae, GFP fusion, multiplex flow cytometry, primary screen (AID 1870;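 active means percent response above a set limit, the screen-wide mean plus 3 SD, cut at about 130% in these data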;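 further: barcoded CIT2-GFP strain pooled with four other GFP strains with rapamycin as positive control; median GFP fluorescence per well over plate mean of DMSO wells so 100% = DMSO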). The settings on record: S. cerevisiae CIT2-GFP expression, 3 h, at 10 µM, stronger effect = higher value.
Assay [5] can be described thus: TOR pathway LAP4-GFP level changes – S. cerevisiae, multiplex flow cytometry, primary screen (AID 1873;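 active means GFP signal, as percent of the solvent control, above the screen mean plus 3 SD, about 149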). To be noted: S. cerevisiae LAP4-GFP expression, 3 h, at 10 µM, stronger effect = higher value.
A short description of assay [6]: yeast AGP1-GFP level changes, GLN3 branch – cell-based, multiplex flow cytometry, S. cerevisiae, primary screen (AID 1887;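 active means GFP signal above the screen-wide mean plus 3 SD, that is over about 124.5% of the solvent control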;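 further: AGP1-GFP fusion strain of S. cerevisiae within a five-strain barcoded multiplex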). The settings on record: 3 h, at 10 µM, stronger effect = higher value.
Assay [7] is described as follows: reduced mouse 2C T cell binding to pMHC/ICAM-1 vesicles – MLPCN validation set, flow cytometry, LFA-1/ICAM-1 modulator project, pilot screen (AID 2523;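 active means response below a set limit, under 55% cells CD8-positive and vesicle-bound, and CD8 cells' 90th-percentile brightness under 279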;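 on vesicle binding response: mean PE anti-B7-1 fluorescence of CD8+ cells relative to row control; 100% = QL9-loaded vesicles with DMSO vehicle in the same plate row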). To be noted: 2C mouse CD8+ T cells, at 7 µM, stronger effect = lower value; double positive events: measured here: CD8+/vesicle+ event percentage.
The target of assay [8] is Integrin beta-1 (Homo sapiens) + Integrin alpha-4 (Homo sapiens) (UniProt P13612+P05556). Briefly: alpha4beta1 integrin LIBS antibody binding reduction – U937 cells, HUTS-21 mAb, flow cytometry, validation set, VLA-4 allosteric modulator project, pilot screen (AID 2674;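 active means inhibition above 50%, about 3 SD of the validation set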;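 further: antibody binding induced by the VLA-4 ligand LDV present at three times its Kd; 0% = LDV ligand with antibody and no compound and 100% = antibody without LDV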). To be noted: HUTS-21 LIBS mAb binding, at 6.7 µM, stronger effect = higher value.
Assay [9] can be described thus: calorie-restriction mimetic ROS inhibitors, yeast – validation compound set, pilot screen (AID 2706;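 active means superoxide response below 65% of plate, a cut near 3 SD across the whole screen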;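 further: yeast exposed to compound for one week at 30 degrees C before staining; 100% = mean of all compound wells on the same plate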). The settings on record: S. cerevisiae aging, superoxide DHE fluorescence; at 10 µM; stronger effect = lower value.
For assay [10], the target named is Beta-adrenergic receptor kinase 1 (Homo sapiens) (UniProt P25098). Briefly: GRK2 binders displacing RNA aptamer, biochemical, validation, human GRK2, bead flow cytometry (AID 488806;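 active means aptamer binding inhibition above 30%, about 3 SD of noise from non-fluorescent compounds; inactive means inhibition at or below 30%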). The settings on record: bead-bound GRK2, FAM-aptamer displacement, at 10 µM, stronger effect = higher value.
Assay [11] addresses Beta-2 adrenergic receptor (Homo sapiens) (UniProt P07550). Briefly: agonist-induced loss of surface beta2AR – cell-based, FAP fluorogen, flow cytometry, validation set, pilot screen (AID 504459;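 active means percent response above 42, roughly 3 SD of non-fluorescent test compounds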;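 further: agonist-driven loss of surface beta2AR via internalization measured by FAP dye flow cytometry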). To be noted: Am2.2-beta2AR cells, at 10 µM, stronger effect = higher value.
In assay [12] the target is AP-2 complex subunit beta (Homo sapiens) (UniProt P63010). As to the kind of experiment: beta-arrestin/AP2 interaction blockers – biochemical, validation set, GST-AP2 beads, flow cytometry, pilot screen (AID 504541;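 active means inhibition above 54%, about 3 SD of non-fluorescent compounds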;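 further: AP2 carries R879A mutation and is captured from E. coli lysate; bead-bound FITC arrestin peptide fluorescence measuring arrestin peptide binding to AP2; 0% = DMSO wells and 100% = excess unlabeled arrestin peptide control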). The settings on record: FITC arrestin peptide, at 10 µM, stronger effect = higher value.
A short description of assay [13]: cytosolic pH regulators acting via V-ATPase – S. cerevisiae, pHLuorin, HTS validation (AID 504600; in the data active means response above about 15%;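 further: plate controls were DMSO for no effect and reference compound for full effect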). To be noted: V-ATPase proton transport, at 10 µM, stronger effect = higher value.
Assay [14] concerns anti-desmoglein-3 scFv antibody binding to human DSG3. Briefly: blockers of pathogenic pemphigus antibody–desmoglein-3 binding – biochemical, validation compound set, bead-based, flow cytometry, pilot screen (AID 588368;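 active means binding below the plate cutoff, the plate median minus 3 SD, with a reading above zero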;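 further: signal is the median channel fluorescence of bead-bound GFP antibody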). To be noted: Protein G beads, DSG3-Fc, scFv-GFP binding, at 10 µM, stronger effect = lower value.
For assay [15], the system named is Botulinum neurotoxin type F light chain protease (Clostridium botulinum). Briefly: Clostridium botulinum type F light chain protease inhibitors, microsphere substrate cleavage, validation (AID 588459; call rule not given here). To be noted: multiplex microsphere protease substrate cleavage assay, flow cytometry; at 10 µM; stronger effect = higher value.
Assay [16] concerns the target Botulinum neurotoxin type A (Clostridium botulinum) (UniProt P0DPI0). As to the kind of experiment: BoNT/A light chain protease inhibitors, biochemical, multiplex microsphere flow cytometry, validation set (AID 588460; call rule not given here). To be noted: at 10 µM, stronger effect = higher value.
Assay [17] has as its target Lethal factor (Bacillus anthracis) (UniProt P15917). As to the kind of experiment: Bacillus anthracis lethal factor inhibition, microsphere flow cytometry protease assay, validation at 10 µM (AID 588461; call rule not given here). To be noted: multiplex microsphere protease cleavage assay, stronger effect = higher value.
Assay [18] in a line: Nile Red efflux blockade in pump-expressing yeast – validation compound set, multiplex, phenotypic, pilot screen (AID 588506;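 active means efflux inhibition above 0.42, the validation set average plus 4 SD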;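 further: Nile Red retained in cells so higher fluorescence means more efflux inhibition; 0 = negative control wells and 1 = enniatin B 25 µM full block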). The settings on record: S. cerevisiae pump-expressing triplex, Nile Red efflux flow cytometry; at 10 µM; stronger effect = higher value.
In assay [19] the target is ATP-binding cassette sub-family B member 6 (Homo sapiens) (UniProt Q9NP58). Briefly: blockers of ABCB6-driven porphyrin uptake – K562-ABCB6 cells, flow cytometry, validation set, pilot screen (AID 588550;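 active means inhibition above the screen-wide mean plus 3 SD, about 51%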;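 further: 0% = DMSO wells and 100% = benzethonium chloride 70 µM positive control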). The settings on record: K562-ABCB6 porphyrin accumulation, 1 h, at 10 µM, stronger effect = higher value.
Assay [20] in a line: AML differentiation inducers, ER-HoxA9 marrow cells – cell-based, GFP/MAC1 double positive, flow cytometry, validation set, primary screen (AID 588685;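 active means differentiation response of at least 50%, scaled between solvent and reference control, from cells with both markers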;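 further: compound exposure lasts four days before antibody staining and flow analysis; 0% = DMSO wells and 100% = 5 µM fulvestrant positive control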). To be noted: stronger effect = higher value.

The structures appear in SMILES notation. Results filed as inconclusive are left out. The source made the active and inactive calls.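 How the source made its calls, unless noted: active means fitted half-maximal concentration within 10 nM to 100 µM, steepness 0.5 to 2, significant signal drop, low assay interference; inactive means the rest.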

Sequence of GTPase HRas (Homo sapiens) (P01112 whole entry, looked up): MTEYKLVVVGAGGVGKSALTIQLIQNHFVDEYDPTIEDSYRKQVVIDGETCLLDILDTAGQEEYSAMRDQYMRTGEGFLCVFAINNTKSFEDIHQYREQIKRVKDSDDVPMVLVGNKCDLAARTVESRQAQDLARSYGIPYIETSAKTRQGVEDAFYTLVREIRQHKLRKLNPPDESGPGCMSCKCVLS
Sequence of Lethal factor (Bacillus anthracis) (P15917 whole entry, looked up): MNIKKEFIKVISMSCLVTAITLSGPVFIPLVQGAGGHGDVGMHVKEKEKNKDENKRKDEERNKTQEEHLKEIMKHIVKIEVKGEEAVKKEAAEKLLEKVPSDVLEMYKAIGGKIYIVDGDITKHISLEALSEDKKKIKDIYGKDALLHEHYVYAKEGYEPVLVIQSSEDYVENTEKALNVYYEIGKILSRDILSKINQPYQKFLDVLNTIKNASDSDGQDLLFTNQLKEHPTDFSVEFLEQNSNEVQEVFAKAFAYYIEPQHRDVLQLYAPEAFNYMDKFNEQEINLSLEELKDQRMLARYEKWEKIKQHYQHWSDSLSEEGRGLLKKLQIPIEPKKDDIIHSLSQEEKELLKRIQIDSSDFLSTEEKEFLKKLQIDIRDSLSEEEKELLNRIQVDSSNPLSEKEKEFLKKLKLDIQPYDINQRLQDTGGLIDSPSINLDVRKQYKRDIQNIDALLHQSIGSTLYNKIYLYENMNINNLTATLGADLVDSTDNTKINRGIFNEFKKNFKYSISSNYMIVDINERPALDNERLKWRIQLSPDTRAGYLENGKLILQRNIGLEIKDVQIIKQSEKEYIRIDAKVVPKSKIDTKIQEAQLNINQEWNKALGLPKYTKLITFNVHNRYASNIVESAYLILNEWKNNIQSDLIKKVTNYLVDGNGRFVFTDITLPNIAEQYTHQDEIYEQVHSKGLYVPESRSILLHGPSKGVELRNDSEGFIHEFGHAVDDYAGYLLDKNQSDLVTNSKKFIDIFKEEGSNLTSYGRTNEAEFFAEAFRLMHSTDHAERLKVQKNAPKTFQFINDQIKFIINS
Sequence of Botulinum neurotoxin type A (Clostridium botulinum) (P0DPI0 whole entry, looked up): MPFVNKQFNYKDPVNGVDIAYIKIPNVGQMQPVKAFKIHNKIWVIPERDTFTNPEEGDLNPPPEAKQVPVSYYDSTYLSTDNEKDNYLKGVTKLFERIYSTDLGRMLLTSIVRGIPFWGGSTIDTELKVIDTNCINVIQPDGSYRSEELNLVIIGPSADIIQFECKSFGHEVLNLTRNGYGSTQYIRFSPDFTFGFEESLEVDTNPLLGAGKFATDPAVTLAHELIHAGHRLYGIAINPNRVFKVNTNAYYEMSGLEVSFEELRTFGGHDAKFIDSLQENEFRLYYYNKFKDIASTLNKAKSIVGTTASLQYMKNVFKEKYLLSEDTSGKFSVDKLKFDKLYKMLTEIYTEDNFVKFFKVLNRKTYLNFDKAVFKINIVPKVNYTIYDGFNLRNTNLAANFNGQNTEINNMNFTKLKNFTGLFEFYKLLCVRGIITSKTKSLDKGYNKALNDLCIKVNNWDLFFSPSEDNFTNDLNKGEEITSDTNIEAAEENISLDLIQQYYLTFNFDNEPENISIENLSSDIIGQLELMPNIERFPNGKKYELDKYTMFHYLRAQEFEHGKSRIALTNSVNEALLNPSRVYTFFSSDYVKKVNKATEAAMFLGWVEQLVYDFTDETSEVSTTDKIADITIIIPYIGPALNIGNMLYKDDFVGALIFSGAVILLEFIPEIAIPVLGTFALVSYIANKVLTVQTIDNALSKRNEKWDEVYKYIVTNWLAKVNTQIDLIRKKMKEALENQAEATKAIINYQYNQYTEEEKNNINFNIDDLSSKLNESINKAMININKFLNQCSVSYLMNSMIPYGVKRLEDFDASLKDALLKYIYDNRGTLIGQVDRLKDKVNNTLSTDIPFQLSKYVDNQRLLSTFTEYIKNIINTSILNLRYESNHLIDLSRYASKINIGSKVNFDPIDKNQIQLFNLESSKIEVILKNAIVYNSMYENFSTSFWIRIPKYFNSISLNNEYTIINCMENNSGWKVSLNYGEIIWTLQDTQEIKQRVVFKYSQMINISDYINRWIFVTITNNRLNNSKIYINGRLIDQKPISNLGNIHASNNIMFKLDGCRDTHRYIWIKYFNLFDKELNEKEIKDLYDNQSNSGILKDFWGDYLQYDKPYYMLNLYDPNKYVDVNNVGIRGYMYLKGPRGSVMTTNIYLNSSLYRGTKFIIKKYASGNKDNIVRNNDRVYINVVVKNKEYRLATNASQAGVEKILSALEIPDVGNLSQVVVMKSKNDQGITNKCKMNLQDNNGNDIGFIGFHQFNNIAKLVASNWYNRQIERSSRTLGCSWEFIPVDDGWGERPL
Sequence of Integrin beta-1 (Homo sapiens) + Integrin alpha-4 (Homo sapiens) (P05556 whole entry, looked up): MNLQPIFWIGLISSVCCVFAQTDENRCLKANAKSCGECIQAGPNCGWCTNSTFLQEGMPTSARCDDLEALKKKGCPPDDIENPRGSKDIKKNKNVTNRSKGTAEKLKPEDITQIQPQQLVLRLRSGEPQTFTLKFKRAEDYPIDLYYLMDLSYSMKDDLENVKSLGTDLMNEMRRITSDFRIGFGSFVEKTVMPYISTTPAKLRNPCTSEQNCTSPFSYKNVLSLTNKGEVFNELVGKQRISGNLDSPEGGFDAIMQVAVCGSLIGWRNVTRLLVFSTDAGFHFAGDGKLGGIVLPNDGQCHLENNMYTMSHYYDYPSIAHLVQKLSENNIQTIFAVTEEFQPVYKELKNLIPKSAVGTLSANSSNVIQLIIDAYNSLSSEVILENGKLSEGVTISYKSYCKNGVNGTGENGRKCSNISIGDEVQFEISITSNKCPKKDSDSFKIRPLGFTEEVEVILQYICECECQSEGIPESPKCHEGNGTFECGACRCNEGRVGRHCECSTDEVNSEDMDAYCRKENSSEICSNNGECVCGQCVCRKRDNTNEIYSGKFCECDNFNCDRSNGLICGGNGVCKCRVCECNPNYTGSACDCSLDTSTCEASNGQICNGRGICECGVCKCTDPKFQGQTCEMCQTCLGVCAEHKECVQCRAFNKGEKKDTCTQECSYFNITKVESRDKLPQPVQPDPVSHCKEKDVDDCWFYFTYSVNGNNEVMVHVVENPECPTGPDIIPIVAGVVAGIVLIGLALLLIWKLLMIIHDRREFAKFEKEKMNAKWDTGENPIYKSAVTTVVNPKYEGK
Sequence of Integrin beta-1 (Homo sapiens) + Integrin alpha-4 (Homo sapiens) (P13612 whole entry, looked up): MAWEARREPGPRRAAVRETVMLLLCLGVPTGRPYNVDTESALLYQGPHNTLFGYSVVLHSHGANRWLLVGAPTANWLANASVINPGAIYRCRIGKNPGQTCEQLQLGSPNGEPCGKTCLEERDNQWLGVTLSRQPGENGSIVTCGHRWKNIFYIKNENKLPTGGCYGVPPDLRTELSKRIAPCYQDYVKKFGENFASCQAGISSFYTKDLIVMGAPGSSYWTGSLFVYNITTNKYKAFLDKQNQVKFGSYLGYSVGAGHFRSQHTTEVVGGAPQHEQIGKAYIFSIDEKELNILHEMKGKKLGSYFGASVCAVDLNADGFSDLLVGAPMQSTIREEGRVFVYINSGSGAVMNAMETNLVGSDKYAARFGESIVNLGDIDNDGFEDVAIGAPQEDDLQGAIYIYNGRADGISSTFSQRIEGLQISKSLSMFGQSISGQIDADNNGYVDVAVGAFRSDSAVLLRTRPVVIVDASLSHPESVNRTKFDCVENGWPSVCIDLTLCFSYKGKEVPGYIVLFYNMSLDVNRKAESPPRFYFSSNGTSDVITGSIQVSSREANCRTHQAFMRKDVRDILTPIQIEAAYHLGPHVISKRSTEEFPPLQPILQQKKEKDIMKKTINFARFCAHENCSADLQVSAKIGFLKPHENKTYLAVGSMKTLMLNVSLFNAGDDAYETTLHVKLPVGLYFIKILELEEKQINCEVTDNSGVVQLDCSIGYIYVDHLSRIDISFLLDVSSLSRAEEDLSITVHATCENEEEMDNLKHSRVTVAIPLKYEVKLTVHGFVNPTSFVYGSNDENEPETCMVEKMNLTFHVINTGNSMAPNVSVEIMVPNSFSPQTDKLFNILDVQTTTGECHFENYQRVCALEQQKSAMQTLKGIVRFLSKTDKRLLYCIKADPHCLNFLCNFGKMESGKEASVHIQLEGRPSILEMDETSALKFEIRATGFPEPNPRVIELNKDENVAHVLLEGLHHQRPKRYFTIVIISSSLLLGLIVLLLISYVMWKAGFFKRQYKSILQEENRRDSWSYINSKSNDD
Sequence of ATP-binding cassette sub-family B member 6 (Homo sapiens) (Q9NP58 whole entry, looked up): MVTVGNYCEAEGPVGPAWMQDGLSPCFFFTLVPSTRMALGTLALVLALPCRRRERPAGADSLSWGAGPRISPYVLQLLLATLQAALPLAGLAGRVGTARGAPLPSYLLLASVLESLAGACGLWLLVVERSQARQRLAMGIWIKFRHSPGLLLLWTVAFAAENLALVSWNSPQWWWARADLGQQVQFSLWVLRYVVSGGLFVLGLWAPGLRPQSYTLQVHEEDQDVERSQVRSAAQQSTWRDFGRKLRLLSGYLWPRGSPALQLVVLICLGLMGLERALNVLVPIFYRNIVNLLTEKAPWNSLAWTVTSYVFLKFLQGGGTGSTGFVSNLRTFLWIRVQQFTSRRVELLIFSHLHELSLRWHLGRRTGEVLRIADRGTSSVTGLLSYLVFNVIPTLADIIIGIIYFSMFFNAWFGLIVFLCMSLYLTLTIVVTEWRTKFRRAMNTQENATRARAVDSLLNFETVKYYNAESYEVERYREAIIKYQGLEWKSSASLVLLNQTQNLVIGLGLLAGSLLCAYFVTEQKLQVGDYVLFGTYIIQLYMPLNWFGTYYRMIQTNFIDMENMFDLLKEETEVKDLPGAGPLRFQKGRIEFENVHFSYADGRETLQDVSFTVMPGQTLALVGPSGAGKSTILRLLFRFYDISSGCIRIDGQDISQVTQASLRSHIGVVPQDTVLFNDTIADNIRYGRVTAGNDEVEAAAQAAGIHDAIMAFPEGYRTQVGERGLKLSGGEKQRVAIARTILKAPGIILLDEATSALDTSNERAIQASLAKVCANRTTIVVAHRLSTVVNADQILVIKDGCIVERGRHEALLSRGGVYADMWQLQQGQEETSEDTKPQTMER

In turn, `CCCCN1C(=O)/C(=C\c2ccco2)C(=O)N(CCc2ccccc2)C1=O` returned a GTP binding, percent of control in [1] of 131%.
Still for that read-out and setting: as for `CCOCCCn1c(N)c(C(=O)Nc2sc3c(c2C(=O)OC)CCCC3)c2nc3ccccc3nc21`, the figure is 122%; as for `COCCCn1c(N)c(C(=O)Nc2sc3c(c2C(=O)OC)CCCC3)c2nc3ccccc3nc21`, 51.7%.
On to `C[C@H](O)[C@H]1CC[C@H]2[C@@H]3CCC4=CC(=O)CC[C@]4(C)[C@H]3CC[C@]12C`, for which the percent of DMSO control GFP in assay [2] is 98.9% (inactive). Further, the GFP response vs DMSO in assay [3] was 103% (inactive); in assay [5], 126% (inactive). In addition, the percent response of DMSO control in [4] was 91.3% (inactive). Further, the GFP response, % of DMSO in assay [6] is 89.6% (inactive). The double positive events in assay [7] came out at 61%. In addition, the vesicle binding response in assay [7] is 104% (inactive). For the same compound, the inhibition (as a rule, the drop in the measured response relative to a control, in per cent) in assay [8] was 11% (inactive); in assay [12] it was -3.68% (inactive); in assay [15], -0.6% (inactive); in assay [16] it was 0.2% (inactive); in assay [17], 2.8% (inactive); in assay [19], 9% (inactive). Besides, the superoxide response (% of plate) in [9] is 106% (inactive). Moreover, the aptamer binding inhibition in [10] is 0% (inactive). In addition, the response is -3.16% (inactive) in [11] and -6.77% (inactive) in assay [13]. The binding (% of control) in assay [14] was 102% (inactive). Further, in assay [18], the efflux inhibition (fraction of control) was -0.17 (inactive). Moreover, the differentiation response in [20] is -4.57% (inactive).
The compound `CN1C(=O)N(C)C(=O)C2(Cc3c(ccc4ccccc34)N(C)C2)C1=O` registered a GTP binding, percent of control in assay [1] of 82.6%.
`O=C(O)c1cn(Cc2ccc(Cl)cc2)c2ccccc12`: in assay [1], the GTP binding, percent of control worked out at 89.3%.
On the same count and under the same terms, next, `O=C1NC(=S)N(Cc2ccco2)C(=O)/C1=C\c1cccs1`: 95.1%; `COc1ccc(-c2cc(=NCCCCCC(=O)O)c3cc(C)ccc3o2)cc1`: 66.2%; `CCn1nc(/C=C/c2ccccc2)nc2c(=O)n(C)c(=O)nc1-2`: 76.7%.
Turning to `O=C1CN=C(c2ccccc2F)c2cc(Cl)ccc2N1`, the percent of DMSO control GFP in assay [2] was 90.9% (inactive). Besides, the GFP response vs DMSO in assay [3] is 147% (active); in assay [5], 78.7% (inactive). Besides, the percent response of DMSO control in [4] was 95.2% (inactive). For the same compound, the GFP response, % of DMSO in assay [6] was 88% (inactive). The same compound came in with a double positive events in [7] of 67.2%. Also, in assay [7], the vesicle binding response was 272% (inactive). The inhibition in assay [8] was 1.61% (inactive); in assay [12], 43.2% (inactive); in assay [15], 3.7% (inactive); in assay [16], 0.4% (inactive); in assay [17] it was 1.5% (inactive); in assay [19] it was 14% (inactive). Also, the superoxide response (% of plate) in assay [9] is 98.6% (inactive). Further, the aptamer binding inhibition in [10] is -3% (inactive). Besides, the response is -21.4% (inactive) in [11] and -7.23% (inactive) in [13]. For the same compound, in assay [14], the binding (% of control) was 94.8% (inactive). In addition, in [18], the efflux inhibition (fraction of control) is 0.27 (inactive). The differentiation response in [20] is 11.5% (inactive).

The values above are taken from PubChem BioAssay.
